Shown are actives, neighbours in structure and some others; about 1.1% of the full set was active somewhere.
LANA-H2A inh: blocks KSHV LANA binding to histone H2A/H2B | Q9QR71 | cell-free LANA-H2A/H2B peptide, fluorescence polarization | inhibition, % (test concentration not listed) | 0.6% of 320,000 active; in the data active = inhibition mostly above about 10%, no sharp cut-off; inactive = mostly below about 6.7%
IDE cell activ: activators of human insulin-degrading enzyme in cells; HEK cells, FAbeta-B cleavage, fluorescence polarization; 0% vehicle, 100% cell-free pure enzyme wells; activation, % at 5.96 µM; 0.073% of 340,000 active;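 active = activation above the mean of all tested compounds plus 3 SD, set per screening campaign, cut at about 17% in these data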
HDAC3 inhib: human HDAC3 inhibition | inhibition, % at 8.3 µM | 0.15% of 320,000 active | recombinant HDAC3, fluorogenic peptide/trypsin coupled, fluorescence | AID 2718 | O15379; in the data active = inhibition above about 26%, passing the limit was not always enough
IDE cell inh: inhibitors of human insulin-degrading enzyme in cells; P14735; HEK cells, FAbetaB cleavage, fluorescence polarization; inhibition, % at 5.59 µM; 0.41% of 320,000 active; AID 434962;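 active = percent inhibition above the average of all tested compounds plus 3 SD, set per screening campaign, cut at about 16% in these data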;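 note: IDE supplied by intact live HEK cells; FP after avidin binding of uncleaved biotin substrate so inhibition keeps polarization high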
Hits are given with their value; . = inactive; ? = inconclusive; / = not tested or not shown; + = active, no number.

SMILES	LANA-H2A inh	IDE cell activ	HDAC3 inhib	IDE cell inh
O=C(Cc1ccccc1)Nc1ccc(N2CCN(Cc3ccccc3F)CC2)cc1	.	.	.	.
Cc1cccc(CN2C(=O)/C(=C\c3ccc(C(=O)NCCN4CCOCC4)cc3)Sc3ccccc32)c1	.	.	.	.
CN(C(=O)c1cccc(NC(=O)Cc2ccc(NC(=O)C3CCN(C(=O)C4CC4)CC3)cc2)c1)C1CCCC1	/	.	/	/
N#Cc1ccccc1NCc1ccccc1	15	.	.	.
C=C(C)Cn1c(N2CCN(c3ccc(OC)cc3)CC2)nc2c1c(=O)n(C)c(=O)n2C	.	.	.	.
Cc1nn(-c2nc3ccccc3n2Cc2ccccc2)c2c1C(=O)CC(C)(C)C2	.	.	.	.
COC(=O)[C@H](CC(C)C)NS(=O)(=O)N(Cc1ccccc1)[C@@H](CC(C)C)C(=O)OC	.	.	31	.
Cc1oc2c(C)c3oc(=O)c(CCC(=O)NCCCN4CCOCC4)c(C)c3cc2c1C	.	.	.	.
Cc1c(NC(=O)CN2C(=O)c3cccc4cccc2c34)c(=O)n(-c2ccccc2)n1C	18	.	.	.
COc1ccc(C(=O)C2CCN(CC(=O)Nc3ccc(OC)cc3OC)CC2)cc1	19	.	.	.
COc1ccc2nc(NC(=O)Cn3cnc4ccccc4c3=O)sc2c1	177	.	.	.
CCN(CC)CC(C)OC(=O)c1ccccc1Cl (stereo not drawn)	.	.	.	.
CC(=O)Oc1ccc(N2C(=O)C3C(C2=O)C2C=CC3C23CC3)cc1[N+](=O)[O-] (stereo not drawn)	11	.	.	.
O=C(CCc1nc(-c2ccccc2)no1)NCc1ccccc1CN1CCOCC1	26	.	.	.
C[C@]12CC[C@@H]3c4cc(O)c(O)cc4CC[C@H]3[C@@H]1CC[C@@H]2O	29	.	.	.
NC(=O)C1=C[C@H](c2ccccc2)C[C@H](OCc2ccc(CO)cc2)O1	.	.	28	.
Cc1ccc(-n2nc3c(c2NC(=O)c2ccc(F)c(F)c2)CS(=O)(=O)C3)cc1	109	.	.	.
CCCc1nn(C(=O)c2ccccc2)c2c1C(=O)CC(C)(C)C2	.	.	72	.
O=C(c1ccncc1)N1CCN(S(=O)(=O)c2cccc(C(F)(F)F)c2)CC1	.	.	.	.
O=C(CCCNC(=O)c1ccc(Cl)cc1)NCc1ccccc1F	.	.	.	.
CC1=CC(C)(C)NC(=S)N1c1ccc(N(C)C)cc1	/	.	/	/
COc1ccc(S(=O)(=O)n2nc(OC(=O)c3ccncc3)cc2N)cc1	.	.	.	.
Cc1ccc(N=C2NC(=O)/C(=C\c3ccc(C)s3)S2)cc1	.	.	.	.
CCN(CC)S(=O)(=O)c1ccc(NC(=O)Nc2cccc(C(F)(F)F)c2)cc1	.	.	?	.
Cc1nnsc1C(=O)Nc1ccc(S(=O)(=O)N2CCCC(C)C2)cc1 (stereo not drawn)	/	.	/	.
SMILES	LANA-H2A inh	IDE cell activ	HDAC3 inhib	IDE cell inh
Cc1nc(C(=O)Nc2ccccc2Cl)cc2c1[nH]c1ccccc12	8.3	.	.	.
COCCNC(=O)C(c1ccc(O)cc1)N(Cc1ccccc1)C(=O)CCC(=O)Nc1nccs1 (stereo not drawn)	.	.	.	.
CC(OC(=O)CC1CC2CCC1C2)C(=O)Nc1cccc(S(=O)(=O)N2CCOCC2)c1 (stereo not drawn)	.	18	.	.
COC(=O)c1cccc(NC(=O)CC2C(=O)NCCN2C(=O)Nc2ccccc2)c1 (stereo not drawn)	189	.	.	.
Cc1csc(SCCn2c(N3CCN(c4ccccc4)CC3)nc3c2c(=O)[nH]c(=O)n3C)n1	.	.	.	.
O=C(O)CCCC[C@@H]1SC[C@@H]2NC(=O)N[C@@H]21	.	64.5	.	.
CC(C)Oc1ccc(CNC(=O)CCC(=O)N2CC(C)Sc3ccccc32)cc1 (stereo not drawn)	27	.	.	.
COc1ccc(-c2noc(C3CCCN(C(=O)c4ccc(F)cc4)C3)n2)cc1 (stereo not drawn)	.	.	.	.
COc1ccc(N=Nc2nc3cc(Br)c(Br)cc3n2C)c(OC)c1	102	.	.	.
CCCCC(C(=O)OCC)C(N)Cc1ccc(F)cc1 (stereo not drawn)	20	.	.	.
COc1ccccc1CNC(=O)CCC(=O)Nc1nnc(C(C)C)s1	20	.	.	.
COc1ccc(C(=O)O/N=C(/c2ccccc2)c2ccncc2)cc1	.	.	44	.
CC1OC(OCC2OC(Oc3c(-c4ccc(O)cc4)oc4cc(O)cc(O)c4c3=O)C(O)C(O)C2O)C(O)C(O)C1O (stereo not drawn)	+	.	.	.
COc1ccc(C(=O)O/N=C(/c2ccccc2)c2ccncc2)cc1OC	.	.	.	.
S=C(NC1CC1)NC1CCCc2ccccc21 (stereo not drawn)	.	.	.	.
Cc1nn(C)c(C(=O)Nc2ccc(S(=O)(=O)NC34CC5CC(CC(C5)C3)C4)cc2)c1Br	56.5	.	.	.
O=C(CC1C(=O)NCCN1C(=O)Nc1ccccc1)Nc1cc(Cl)cc(Cl)c1 (stereo not drawn)	.	.	.	.
COc1cc(C(=O)Oc2cc(N)n(S(=O)(=O)c3ccc(F)cc3)n2)cc(OC)c1OC	.	.	.	.
COc1ccccc1CNC(=O)CCC(=O)Nc1nnc(C)s1	.	.	.	.
COc1ccc(OC)c(NC(=O)Cn2cccc2)c1	17	.	.	.
Cc1ccc(C(=O)COC(=O)CSc2cccc3cccnc23)c(C)c1	17	.	.	.
CC[C@]1(c2ccccc2)C(=O)N(C(=O)OC)N1C(=O)OC	.	.	44.4	.
CCCCCN1CC(=O)N2Cc3[nH]c4ccccc4c3C[C@H]2C1=O	.	.	.	.
CCc1ccc(N2C(=O)CN(Cc3cccs3)C2=S)cc1	+	.	.	.
COc1ccc(CCN=C(N)NS(=O)(=O)c2ccc(F)cc2)cc1OC	26	.	.	.
SMILES	LANA-H2A inh	IDE cell activ	HDAC3 inhib	IDE cell inh
Cc1cc(C(=O)Nc2nncs2)oc1C	.	.	.	.
O=[N+]([O-])c1cccc(-c2ccc(C(=S)N3CCOCC3)o2)c1	.	.	.	.
CCOC(=O)c1c(C)[nH]c(C(=O)CSc2nccc(C)n2)c1C	.	.	.	.
Cc1ccc(NS(=O)(=O)c2ccc3c(c2)C(=O)c2ccccc2C3=O)c(C)c1	.	.	.	.
O=C(c1ccc(O)cc1)c1ccc(O)cc1O	12	.	.	.
CCOc1ccc(C2C(C#N)=C(N)SC(N)=C2C#N)cc1OC	.	/	.	20
Cc1cc(NC(=O)CCCC(=O)N(CC(=O)NC2CCCCC2)c2ccccc2)no1	.	.	.	.
COC(=O)c1nc(NC(=O)c2cc(OC)c(OC)c(OC)c2)n[nH]1	.	.	39	.
COc1ccc(N2CCN(C(=O)CSc3nc4nc(C)cc(C)n4n3)CC2)cc1	36.6	.	.	.

Bioassay records from PubChem BioAssay.
